According to PubChem BioAssay (NCATS):
Several values for one entry are separate records, joined by “and”; a condition that tells them apart may be missing. Equal entries are not always repeated. Values without a mark were called inactive. No rule for the calls is given here.

Biological target: Nuclear receptor subfamily 1 group I member 2 (Rattus norvegicus) (UniProt Q9R1A7)
Experiment: qHTS assay for small molecule activators of the rat pregnane X receptor (rPXR) signaling pathway (AID 651751); also: 0% is about no effect
Conditions: rPXR reporter cells, luciferase (One-Glo), 24 h

Nuclear receptor subfamily 1 group I member 2 (Rattus norvegicus), sequence (Q9R1A7 whole entry, looked up): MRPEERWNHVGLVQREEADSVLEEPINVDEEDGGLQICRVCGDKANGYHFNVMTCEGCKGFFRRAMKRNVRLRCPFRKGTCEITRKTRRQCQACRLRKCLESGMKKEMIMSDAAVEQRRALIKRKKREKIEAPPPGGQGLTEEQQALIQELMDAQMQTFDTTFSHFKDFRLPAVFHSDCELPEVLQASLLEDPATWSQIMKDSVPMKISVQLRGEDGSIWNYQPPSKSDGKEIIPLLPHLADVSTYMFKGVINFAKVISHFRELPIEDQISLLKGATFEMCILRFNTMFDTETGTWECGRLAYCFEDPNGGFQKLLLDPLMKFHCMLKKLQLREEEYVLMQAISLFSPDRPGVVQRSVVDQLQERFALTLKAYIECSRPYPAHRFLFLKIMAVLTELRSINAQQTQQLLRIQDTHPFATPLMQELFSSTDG

SMILES | max response
C1=CC2C3C=CC(C3)C2C1 (stereo not drawn) | 2.57%
COC(=O)c1c(Cl)c(Cl)c(C(=O)OC)c(Cl)c1Cl | 2.2%
c1ccc2occc2c1 | 2.28% and 7.63% and -1.22%
